Screening data (PubChem)
Pf Dd2 inh: inhibitors of Plasmodium falciparum Dd2 growth | hit rate 4.3% among 120,000 | P. falciparum Dd2 growth, SYBR Green, 72 h | Potency, µM (titrated, usually from 28.9 µM), for inactives: top-dose activity, negative = inhibition, actives largely listed as inhibitors | AID 1347417; active = well fitted inhibition curve with a large enough effect;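 note: plate controls were DMSO vehicle for no effect and reference drug for full effect; nearly all actives have a fitted effect of over 65% in size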
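Infected erythrocytes (Dd2, 0.3% parasitemia, 2.5% hematocrit final) are added to compound in RPMI-1640/Albumax II medium, grown 72 h at 37C in low oxygen, then lysed with saponin/Triton-X containing SYBR Green and read by fluorescence.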
Numbers without * were called inactive; i = inactive; [ ] = dose if it differs, or a comment. Only a selection was taken, and hits are over-represented in it overall. Potency is the fitted concentration of half-maximal effect.

SMILES	Pf Dd2 inh
CNC(=O)CCn1ncc2cc(OC3CCc4cccc(-c5cccnc5)c43)ccc21 (centres undefined)	i
Cc1cccc(OCCc2noc(C3CCCN3C(=O)COc3ccccc3)n2)c1 (centres undefined)	-9%
O=[S+]([O-])(Nc1cccnc1)c1ccc2c(c1)OCCN(Cc1ccncc1F)C2	i
COCCNC(=O)[C@@H]1C[C@@H](O)CN1C1CCN(C(=O)C2CCCC2)CC1	6%
O=C(Nc1cccc(-c2cccc(Cl)c2)c1)C1CCN(Cc2cccc(O)c2)CC1	4µM*
CCN(CC)c1cc(CCC(=O)N2CCN(c3cccc(OC)c3)CC2)ccn1	i
O=C1NCCCC12CCN(Cc1cccc(C(F)(F)F)c1F)C2 (centres undefined)	-20%
COc1ccccc1CN1CCCc2nc(C)nc(-c3ccc(O)cc3)c2C1	-16%
Cc1ncc2c(c1CNC(=O)Cn1cnc3ccccc3c1=O)CCNC2	-5%
COc1ccc(-c2cn3c(n2)sc2cc(C(=O)Nc4cccc(SC)c4)ccc23)cc1	i
Cc1ccc2nc(N(Cc3cccnc3)C(=O)c3ccco3)sc2c1	10µM*
CCC(C)NC(=O)Cn1c(-c2cccs2)cc2cc(Cl)ccc21 (centres undefined)	-11%
CS(=O)(=O)N1CCCN(C(=O)c2ccoc2)CCNC(=O)CC1c1ccccc1 (centres undefined)	23%
CN(Cc1ccc(F)cc1)c1ccc2ncc(Nc3ccc4c(c3)OCO4)n2n1	-16%[44.1 µM]
O=C1NCCC[C@@H]1NC(=O)[C@@H]1CN(C(=O)C2CCNCC2)CCN1C(=O)c1ccccc1	-22%
CCOc1ccccc1C(=O)Nc1cccc(-c2nnc3n2CCCC3)c1	5µM*
Cc1cc(C)cc(-c2ccc(CN)cc2)c1	11µM*
COC(=O)[C@H]1CCCN1C(=O)[C@@H]1C[C@H](NC(=O)NC(C)C)CN1C(=O)CSC	1%[44.1 µM]
CCCn1ncc(CN2CCC(Cc3cccc(C(F)(F)F)c3)(C(=O)OCC)CC2)c1C	13µM*
CCc1nnc2ccc(NCC3CCCO3)nn12 (centres undefined)	-9%
COc1cccc(OC)c1-c1nc(C)c(C)cc1C(N)=O	-9%
CCO[C@H]1C[C@@H](O)C12CCN(c1ccnc(OC)c1C#N)CC2	-29%
O=C(CCc1ccccc1)N1CCNc2cnc(Nc3cccc(C(F)(F)F)c3)nc2C1	-22%
COCCNC(=O)c1ccc2c(c1)N(C)C(CC(=O)NCCO)CO2 (centres undefined)	2%
O=C1NCC(=O)N2CCN(C(=O)c3cnnn3-c3ccccc3)CC12 (centres undefined)	-4%
SMILES	Pf Dd2 inh
CC(=O)N[C@H]1[C@H](O)[C@H](O)C[C@@H]1c1ccc(C(F)(F)F)cc1	27%[44.1 µM]
Cc1ccccc1C(=O)Nc1nc2c(s1)CC(C(C)(C)C)CC2 (centres undefined)	5.6µM*
O=C(Nc1cccc(C(F)(F)F)c1)N[C@H]1[C@H](O)[C@@H](N2CCC(Cc3ccccc3)CC2)[C@@H]2OC[C@H]1O2	-8%
CC(C)COc1cc(=O)n2c(c1C(=O)N1CCN(c3ccccn3)CC1)CCCCC2	-6%
Cc1cnc(CC2CCN(C(=O)Nc3ccccc3F)C2)n1C(C)C (centres undefined)	i
CN1c2cc(C(=O)Nc3cc(F)cc(F)c3)ccc2C(=O)N2CCCCCC21 (centres undefined)	4.5µM*
COc1ccc(CN2CCc3nn(C)c(=O)n3CC2)cc1Cn1cccn1	13%
O=Cc1ccccc1-c1ccc(F)cc1F	10%[44.1 µM]
COc1ccc(Nc2cc(C(=O)NCCCN(C)C3CCCCC3)c3ccccc3n2)cc1	5.6µM*
CN1c2cc(C(=O)Nc3ccccc3)ccc2C(=O)N2CCCCC21 (centres undefined)	i
COCC1CN(C(C)=O)CC12CCN(C(=O)c1cccc(Cl)c1)CC2 (centres undefined)	-18%
COc1ccc(-c2noc(-c3cccn3CC(=O)N3CCOc4ccc(C)cc43)n2)cc1F	4µM*
O=c1c2nc(Nc3cccnc3)ccc2ncn1-c1ccccc1	-23%[44.1 µM]
O=C(c1ccc2nc[nH]c2c1)N1CCC(CO)(CCCc2ccccc2)CC1	13%
COCc1cc(C)nc2sc3c(c12)NC(c1ccccc1C(=O)O)N(c1ccc(OC)cc1)C3=O (centres undefined)	i
COc1ccc(F)c(CN2CCCN3CCC[C@H]3C2)c1Cl	13µM*
CCOc1ccc(NC(=O)Cn2c(=O)n(CCc3ccccc3)c(=O)c3c4c(sc32)CCCC4)cc1	44%
CC(=O)N1CCC([C@@H]2CN(Cc3cccc(Cl)c3)C[C@H]2CO)CC1	i
Cc1ccccc1Cn1c(SCc2ccc(C(=O)NC(C)c3ccccc3)cc2)nc2ccncc21 (centres undefined)	6.3µM*
COC(=O)[C@@H]1Cc2c([nH]c3ccccc23)[C@H]2C[C@@H](NCCN(C)C)C[C@@H](c3cccc(Cl)c3)N21	2.8µM*
CCC(c1cccs1)N1C(=O)[C@H]2CN(S(=O)(=O)c3cccc(OC)c3)C[C@H]2C1=O (some centres undefined)	-4%
CCn1ncc(N2CCCC(CC(=O)Nc3ccc(F)c(F)c3)C2)cc1=O (centres undefined)	-3%
O=C(CC1NC(=O)NC1=O)NCc1cccnc1Oc1ccccc1F (centres undefined)	17%
CN(C(=O)CN1C(=O)NC(c2ccc(Cl)cc2)C2=C1COC2=O)c1ccccc1 (centres undefined)	i
COc1ccc2c(c1)nc1n2[C@@H](CNC2CCN(C(C)=O)CC2)COC1	27%[44.1 µM]
SMILES	Pf Dd2 inh
Cc1ncoc1C(=O)N1CCC2(CCCN(CC3CCCCC3)C2=O)C1 (centres undefined)	-4%
O=C1NC2(CCN(C(=O)c3ccc4c(c3)OCO4)C2)Oc2ccccc21 (centres undefined)	-19%
COC(=O)CNC(=O)c1nc(-c2cc(Cl)cc(Cl)c2)c2ccccn12	-11%
O[C@H]1[C@H](NCc2ccccn2)[C@H]2CO[C@H](O2)[C@@H]1N1CCC(Cc2ccccc2)CC1	-19%[44.1 µM]
CN(C)C(=O)c1n[nH]c2c1CN(C(=O)c1cc(F)cc(F)c1)CC2	i
CCN1CCC(N(Cc2ccc3c(c2)OCO3)C(=O)Nc2ccccc2OC)CC1	-24%
O=C(CSc1nc2c([nH]c3ccccc32)c(=O)n1-c1ccccc1)N1CCCCCC1	-23%
CCOc1ccc(NC(=O)NCc2c(-n3cccc3)sc3c2CCCC3)cc1	30%
O=C(O)CCCC(=O)N[C@H]1CO[C@H]2[C@@H]1OC[C@@H]2Nc1nccc(-c2ccc3c(c2)OCO3)n1	-25%
CCOc1ccc(N(CC)C(=O)CCc2nc(-c3ccccc3F)no2)cc1	47%[0.594 µM]
Cc1ccc(CSC2=Nc3ccccc3C3=NC(CCC(=O)NCc4cccs4)C(=O)N23)cc1 (centres undefined)	44%
CC(=O)NC[C@H]1O[C@@H](CC(=O)NC(C)C)[C@H](O)[C@@H]1O	25%[44.1 µM]
Cc1ccc(C(=O)N2CCC(N3CCCOC3=O)CC2)cc1	24%[44.1 µM]
COc1cccc(-n2c(SCC(=O)c3ccc(Cl)cc3)nc3c([nH]c4ccccc43)c2=O)c1	i
CC1CCCCN1Cc1c(O)ccc2c(=O)c(-c3ccc(Cl)cc3)coc12 (centres undefined)	2.2µM*
COc1cccc(N2C(=O)NC(=NC3CCCC3)C23CCCN(Cc2ccc(N(C)C)cc2)C3)c1 (centres undefined)	11µM*
CCN(CC)C(=O)C1=C(C)Nc2nc3ccccc3n2C1c1ccc(Cl)cc1 (centres undefined)	-10%
CC(=O)Nc1ccc(C(=O)NC[C@@H]2C=C(C)[C@H](CC(=O)NCc3ccc(C#N)cc3)C[C@H]2C(C)C)cc1	i
CCN1CCN(Cc2c(O)ccc3c(=O)c(Oc4ccccc4Cl)c(C(F)(F)F)oc23)CC1	0.25µM*
O=C1NC(=NC2CCCC2)C2(CCN(Cc3ccccc3)C2)N1c1cc(F)cc(F)c1 (centres undefined)	1.4µM*
Cn1cc(S(=O)(=O)c2ccccc2)c(=O)c2cc(F)c(N3CCOCC3)cc21	-7%
COc1ncccc1-c1nccc2c(=O)cc(-c3ccncc3)oc12	-6%[44.1 µM]
